Bioassay records (PubChem)
The sample as a whole holds a higher share of hits than the screen did.
SARS PLpro yeast: qHTS of Yeast-based Assay for SARS-CoV PLP; S. cerevisiae expressing SARS-CoV PLpro, growth rescue; Potency, µM (series often up to 32.9 µM), for inactives: at the top dose activity, positive = growth rescue, hits mostly activators; 330,000 tested, 0.19% active; calls by dose curve; note: potency is the fitted concentration of half-maximal effect; 0% is about no effect; nearly all actives have a fitted effect of over 55% in size
AMA1 RON2 block: qHTS for Inhibitors of AMA1-RON; Towards Development of Antimalarial Drug Lead: Primary Screen; Plasmodium falciparum AMA1 (3D7) - RON2 peptide interaction; AlphaScreen AMA1-biotinylated RON2 peptide binding; Potency, µM (top dose mostly 58.2 µM), for inactives: at the highest dose activity change, negative = inhibition, usual class: inhibitors; AID 720542, 2013; 360,000 tested, 0.2% active;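 note: potency is the fitted concentration of half-maximal effect; 0% = vehicle wells and -100% = peptide control; nearly all actives have a fitted effect of over 45% in size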
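AMA1 (3D7) with his tag at 25 nM final met compounds first, then biotinylated RON2 peptide at 25 nM; detection used donor plus acceptor beads, 10 µg/mL apiece, read by AlphaScreen after 30 min at room temperature.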
Shiga toxin inh: A qHTS for Small Molecule Inhibitors of Shiga Toxin; Vero cells, Shiga toxin protein synthesis inhibition reporter; inhibition, % at 38.7 µM; 290,000 tested, 9.2% active; AID 2315, 2010; in the data active = inhibition mostly above about 28%, no sharp cut-off; inactive = mostly below about 43%; note: 0% is about no effect
AmpC inh no detg: qHTS Inhibitors of AmpC Beta-Lactamase (assay without detergent) | P00811 | AmpC nitrocefin hydrolysis, absorbance 480 nm, 0.0001% Triton | Potency, µM (series often up to 57.1 µM), for the others: at the highest dose activity change, negative = inhibition, hits mostly inhibitors | 330,000 tested, 0.52% active;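 note: potency is the fitted concentration of half-maximal effect; plate controls were no compound for no effect and no enzyme for full effect; nearly all actives have a fitted effect of over 20% in size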
Target sequence (P00811 whole entry, looked up): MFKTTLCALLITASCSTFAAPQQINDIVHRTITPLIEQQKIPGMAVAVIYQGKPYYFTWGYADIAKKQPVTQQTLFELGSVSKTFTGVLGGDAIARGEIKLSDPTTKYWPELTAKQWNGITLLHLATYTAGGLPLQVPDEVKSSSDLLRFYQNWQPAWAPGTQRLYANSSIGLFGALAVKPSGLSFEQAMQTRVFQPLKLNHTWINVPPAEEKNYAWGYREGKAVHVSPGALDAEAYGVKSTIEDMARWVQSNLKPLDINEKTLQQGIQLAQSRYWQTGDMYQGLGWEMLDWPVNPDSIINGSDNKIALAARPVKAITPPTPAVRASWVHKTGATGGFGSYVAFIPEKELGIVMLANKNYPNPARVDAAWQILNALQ
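20 mM phosphate pH 7.0 + 0.01% (detergent screen) or 0.0001% Triton X-100; 5.3 nM AmpC reagent; cpd preinc 15 min RT; nitrocefin (800 uM stock) to start; A480 q20 s × 4 min; Activity was normalised to no-enzyme and no-compound control wells.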
AmpC inh detg: qHTS Inhibitors of AmpC Beta-Lactamase (assay with detergent); P00811; AmpC hydrolysis of nitrocefin, absorbance 480 nm, 0.01% Triton; Potency, µM (series often up to 114 µM), without a hit: at the top dose activity change, negative = inhibition, hits mostly inhibitors; 370,000 tested, 0.041% active; AID 485294, 2010;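 note: potency is the fitted concentration of half-maximal effect; 0% = no-compound wells and -100% = no-enzyme wells; nearly all actives have a fitted effect of over 25% in size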
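20 mM phosphate pH 7.0 + 0.01% (detergent screen) or 0.0001% Triton X-100; 5.3 nM AmpC reagent; cpd preinc 15 min RT; nitrocefin (800 uM stock) to start; A480 q20 s × 4 min; Activity was normalised to no-enzyme and no-compound control wells.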
Cycloheximide cs: Cycloheximide Counterscreen for Small Molecule Inhibitors of Shiga Toxin; cell reporter, cycloheximide protein synthesis inhibition counterscreen; 300,000 tested, 12% active; max response, %; in the data active = max response mostly above about 13%, no sharp cut-off; inactive = mostly below about 14%; note: read at 38.3 µM for the half of the compounds with a filed dose; 0% is about no effect
Numbers without * were called inactive; u = inconclusive; x = no result given; [ ] = another dose, or the depositor's remark. Unless noted, calls come from the whole dose curve; as a rule, active = well fitted curve in the direction sought with a large enough effect; inconclusive = small, poorly fitted or top-dose-only effect, or another doubt; inactive = no such curve, though single readings can be large; an effect the other way counts as inactive or inconclusive.

SMILES	SARS PLpro yeast	AMA1 RON2 block	Shiga toxin inh	AmpC inh no detg	AmpC inh detg	Cycloheximide cs
O=C(CSc1nnc(NC(=O)c2ccco2)s1)Nc1cccc(F)c1	-1.3%	12.7%	78.3*	-15.0%	6.0%	32.4*
C/C(=N/NC(=O)c1cc(C(C)C)[nH]n1)c1cccs1	0.4%	13.5%	39.1	-18.4%	-11.1%	16.5
CC(=O)c1cccc(NC(=O)C2=CC(c3cccs3)=NS(=O)(=O)N2C)c1	0.3%	-4.7%	-0.7	-58.9%	-0.8%	-1.7
CC(C)c1ccc(-n2c(O)c(/C=N/NC(=O)c3ccccc3O)c(=O)[nH]c2=S)cc1	2.8%	64.6%	47.6*	u	-7.1%	32.6*
COc1ccc(C(=O)N2CCCC(Nc3ccc(C)c(C)c3)C2)cc1 (configuration not stated)	-2.9%	-15.1%	-8.0	33.0%	5.8%	-0.5
Cc1ccc([N+](=O)[O-])c(OCCCN2C(=O)NC(C)(C)C2=O)c1	0.6%	0.0%	57.4	-1.1%[2.29 µM]	6.9%	19.5*
OCCC1CN(Cc2cccc3c2OCO3)CCN1C1CCCCC1 (configuration not stated)	0.9%	31.6%	9.2	-25.2%	2.9%	1.1
Cc1cccc(/C=N\Nc2nnc(-c3ccccc3)c(=O)[nH]2)c1	-9.5%	0.0%	-9.7	-30.3%	-4.5%	-1.5
Cc1ccc(OCCN2CCOCC2)cc1C	-4.1%	0.0%	39.6	-5.6%	-10.5%	16.8*
CC(=O)c1ccc(OCCn2cnc3ccccc32)cc1	10.6%	5.7%	38.2	1.8%	-0.3%	9.2
COc1ccc(/C=C2\SC(=S)N(CCC(=O)Nc3cccc(O)c3)C2=O)cc1	5.6%	17.1%	62.2*	-55.0%	-5.0%	39.1*
COc1ccc(-c2noc(-c3ccoc3C)n2)cc1OC	0.1%	-3.8%	-11.6	-13.4%	-0.3%	-3.2
COC(=O)CSc1nnc(Cc2ccccc2)n1-c1ccc(C)cc1	8.6%	18.9%	0.0	9.3%	-1.9%	14.3*
CC(C)NC(=O)c1cc(-c2ccc(Br)cc2)on1	2.3%	-1.3%	121.8*	-14.7%	-9.9%	48.8*
Cc1ccc(S(=O)(=O)N2CCC[C@H]2C(=O)OCC(=O)N2c3ccccc3NC(=O)C2(C)C)cc1	x	-0.8%	x	x	x	x
O=C(COc1ccc2c(c1)CCC2)N1CCc2ccccc21	0.2%	3.0%	98.1*	-31.1%	-9.1%	42.7*
C[C@@H]1O[C@@H](OC2O[C@@H](COc3cc(O)c4c(=O)cc(-c5ccc(O)cc5)oc4c3)[C@@H](O)[C@@H](O)[C@@H]2O)[C@H](O)[C@H](O)[C@H]1O (some centres not stated)	x	x	-3.4	x	x	5.3
CCn1c(SCC(=O)c2ccccc2)nc2sc3c(c2c1=O)CCN(C)C3	0.8%	-10.7%	69.9*	98.0%	-9.0%	12.0*
CCOc1ccc(-n2nc3cc(C)c(N)cc3n2)cc1	-5.3%	14.8%	47.6*	-10.0%	u	32.2*
CCOc1cc(/C=N/NC(=O)N/N=C/c2ccc(O)c(OCC)c2)ccc1O	x	-7.3%	x	x	x	x
CCC/C=N/NC(=O)c1ccccc1O	-1.9%	83.2%	47.5*	-17.4%	0.2%	17.7*
O=C(COC(=O)c1ccc(O)cc1)NC(c1ccccc1)c1ccccc1	0.4%	2.4%	x	-50.0%	x	x
N#C/C(=C/c1ccccc1)C(=O)OCC(=O)Nc1ccccc1[N+](=O)[O-]	1.6%	-4.1%	x	-36.6%	5.7%	x
CC(=O)CCc1c[nH]c2c(C(=O)O)cccc12	-2.1%	4.6%	12.2	-8.6%	-11.5%	-1.6
CCCn1nnc(NC(=O)/C=C/c2ccccc2)n1	-0.7%	-11.1%	51.9	-16.6%	-0.7%	16.7*
CCN(CC)CCNC(=O)c1ccc2c(c1)ncn2C1CCCCC1	5.6%	14.5%	-9.3	-4.6%	-3.7%	-0.9
CN(C)S(=O)(=O)c1ccc(C(=O)NCCSc2ccccc2)cc1	-4.6%	-8.8%	151.0*	28.9%	2.5%	48.1*
